SMN2 splice up: qHTS Assay for Enhancers of SMN2 Splice Variant Expression; HEK293 SMN2-luciferase splicing reporter, luminescence, 30-36 h; Potency, µM (top dose mostly 46.1 µM), for inactives: top-dose activity change, positive = activation, most hits filed as activators; 210,000 tested, 2.8% active; AID 1458, 2008; note: % of control where 0% means no effect; nearly all actives have a fitted effect of over 55% in size
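qHTS luciferase splicing reporter: luminescence rises when SMN2 exon 7 is included in transfected HEK293 cells. Compound exposure lasted 30-36 h at 37C, with 4.5 mM final sodium butyrate as control, followed by a ONE-Glo read.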
NPC1 prom act: qHTS Assay for NPC1 Promoter Activators. Huh7 NPC1 promoter luciferase reporter, 24 h. Potency, µM (titrated, usually from 9.22 µM), without a hit: at the highest dose activation, actives largely listed as activators. 320,000 tested, 2.4% active. AID 485313, 2010; note: % of control where 0% means no effect; nearly all actives have a fitted effect of over 60% in size
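Stably transfected Huh7 (NPC1 promoter→luciferase), 1500 cells/well in Opti-MEM + 10% FBS, 2 h settle, then compound 24 h at 37 °C. Luminescence after 10 min with Amplite reagent.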
ELG1 genotoxic: qHTS screen for small molecules that induce genotoxicity in human embryonic kidney (HEK293T) cells expressing luciferase-tagged ELG1 | Potency, µM (series often up to 46 µM), for inactives: top-dose activity change, positive = activation, most hits filed as activators | 330,000 tested, 1.3% active | HEK293T ELG1-luciferase reporter, luminescence, 16 h; note: % of control where 0% means no effect; nearly all actives have a fitted effect of over 60% in size
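Cells (2,000/well) expressing the ELG1-luciferase fusion are dosed by pin tool and kept 16 hr at 37 °C, 5% CO2. Signal comes from ONE-Glo luciferase reagent after 30 min at room temperature.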
FLuc modulator: qHTS profiling assay for firefly luciferase inhibitor/activator using purifed enzyme and Km concentrations of substrates (counterscreen for miR-21 project). Luciferin 4-monooxygenase (Photinus pyralis), P08659. AID 588342, 2011. purified FLuc, Km substrates, luminescence inhibition. 360,000 tested, 6.9% active. Potency, µM (highest dose often 57.5 µM), inactives show top-dose activity change, negative = inhibition, most hits filed as inhibitors;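 note: plate controls were vehicle for no effect and reference inhibitor for full effect; nearly all actives have a fitted effect of over 55% in size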
Target sequence (P08659 whole entry, looked up): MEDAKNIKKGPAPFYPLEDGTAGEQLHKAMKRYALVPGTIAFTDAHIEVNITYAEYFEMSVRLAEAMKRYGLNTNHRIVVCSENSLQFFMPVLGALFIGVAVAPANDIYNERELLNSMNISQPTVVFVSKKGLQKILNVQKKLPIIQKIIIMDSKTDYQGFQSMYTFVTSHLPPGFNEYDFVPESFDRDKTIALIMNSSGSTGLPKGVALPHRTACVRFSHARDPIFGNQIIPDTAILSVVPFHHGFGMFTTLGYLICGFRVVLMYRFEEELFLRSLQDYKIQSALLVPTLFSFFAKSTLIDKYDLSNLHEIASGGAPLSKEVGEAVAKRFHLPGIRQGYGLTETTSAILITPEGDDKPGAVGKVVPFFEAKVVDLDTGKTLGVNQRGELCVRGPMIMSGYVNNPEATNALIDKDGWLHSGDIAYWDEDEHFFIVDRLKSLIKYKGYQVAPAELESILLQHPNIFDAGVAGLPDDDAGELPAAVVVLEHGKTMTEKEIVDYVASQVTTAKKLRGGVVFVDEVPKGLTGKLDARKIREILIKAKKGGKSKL
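Purified P. pyralis luciferase, 10 nM final, with Km-level 10 uM D-luciferin and 10 uM ATP in 50 mM Tris acetate pH 7.5, 10 mM Mg acetate, 0.01% Tween-20, 0.05% BSA; 6-point qHTS titration about 60 µM downward; luminescence read.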
Rab9 promoter act: qHTS Assay for Rab9 Promoter Activators | Huh7 Rab9 promoter-luciferase reporter, luminescence, 24 h | Potency, µM (top dose mostly 9.22 µM), without a hit: at the top dose activation, negative = inhibition, usual class: activators | 320,000 tested, 2.8% active | AID 485297, 2010; note: % of control where 0% means no effect; nearly all actives have a fitted effect of over 60% in size
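Luciferase signal after 10 min detection reagent at ambient indicates Rab9 promoter upregulation; stably transfected Huh7 cells were treated 24 h with compound in DMSO at 37 °C, 5% CO2.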
ELG1 repair inh: qHTS screen for small molecules that inhibit ELG1-dependent DNA repair in human embryonic kidney (HEK293T) cells expressing luciferase-tagged ELG1; 330,000 tested, 2.3% active; Potency, µM (highest dose often 46.1 µM), for the others: at the highest dose activity change, negative = inhibition, hits mostly inhibitors; HEK293T ELG1-luciferase reporter, luminescence, 16 h; DNA damage induced by 5-fluorouridine; note: % is set by controls: 0 for no effect and ±100 for the full control effect; nearly all actives have a fitted effect of over 55% in size
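Reporter activity after DNA damage by 5-fluorouridine is monitored. Compound-treated cells incubate 16 hr at 37 °C, then ONE-Glo is added for 30 min before luminescence reading.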
* hit, by the source's call; ? = inconclusive; · = not tested or not shown; [ ] = another dose, or the depositor's remark. A selection: hits, their analogues and other compounds. The true share with any hit is near 9.2%. Calls come from the whole dose curve; as a rule, active = well fitted curve in the direction sought with a large enough effect; inconclusive = small, poorly fitted or top-dose-only effect, or another doubt; inactive = no such curve, though single readings can be large; an effect the other way counts as inactive or inconclusive. Potency is the fitted concentration of half-maximal effect.

SMILES | SMN2 splice up | NPC1 prom act | ELG1 genotoxic | FLuc modulator | Rab9 promoter act | ELG1 repair inh
CC(C)(C)c1cnnn1-c1cccc([N+](=O)[O-])c1 | · | -3.4% | 2.8% | -1.3% | 0.4% | -1.9%
COc1ccc(N2CCN(c3ncnc4c3[nH]c3ccccc34)CC2)cc1 | -71.6% | · | · | -3.1% | · | ·
O=c1[nH]c2ccccc2c2ccccc12 | 20.5% | -0.7%[46.1 µM] | 1.6% | -11.0% | -10.9%[46.1 µM] | ?
CC(=O)Nc1ccc(S(=O)(=O)NCc2ccc(C(=O)NC(C)c3ccccc3)cc2)cc1 (centres undefined) | -6.8% | -0.5% | -2.1% | -1.9% | -3.8% | -4.7%
Cc1ccc(NC(=O)c2ccccc2NC(=O)c2cccs2)cc1 | · | -8.5% | 3.6% | ? | 4.2% | ?
Cc1nn(CC(=O)Nc2ccc3c(c2)nc(CCN2CCCCC2)n3C)c(=O)c2ccccc12 | 19.1% | -1.3% | -2.8% | -0.4% | 4.1% | -13.7%
C=CCn1cc(C(=O)NCc2ccco2)c(=O)c2cc(S(=O)(=O)N3CCCCCC3)ccc21 | · | 0.1% | 2.1% | -7.5% | 0.1% | 6.51µM*
CC1CCC(C(C)C)[C@H](O)C1 (some centres undefined) | -3.0% | · | · | · | · | ·
COc1ccc(CCNC(=O)CCCCn2c(=O)c3ccccc3n(CC(=O)Nc3ccc(C)cc3C)c2=O)cc1OC | -1.0% | · | · | 0.4% | · | ·
Cc1ccc(C(=O)/C=C2\NCCNC2=O)cc1 | 2.82µM* | 1.41µM* | ? | 5.36µM* | 0.891µM* | ?
COc1cccc(CC2(CO)CCN(S(=O)(=O)c3ccc(OC)cc3OC)CC2)c1 | · | 0.8% | -4.7% | -1.9% | 2.3% | ?
COc1cccc2[nH]c3c(N4CCCCC4)ncnc3c12 | 4.1% | 27.7% | 27.3% | 13.5µM* | 9.9% | ?
COc1ccc(CC(=O)Nc2nc(-c3ccccc3)c(C(C)=O)s2)cc1OC | · | -0.5% | -2.2% | -1.7% | -9.7% | 18.3µM*
CCOc1ccc(CCNC(=O)c2sc3nc4n(c(=O)c3c2C)CCCC4)cc1OCC | · | · | · | -3.1% | · | ·
CCCn1c(O)c(N=Nc2ccc3ccccc3n2)c2ccccc21 | ? | 1µM* | ? | 8.49µM* | 0.708µM* | ?
CC(C)NC(=O)NC(=O)COC(=O)c1c2c(nc3ccccc13)CCC2 | · | -5.5% | -45.8% | -0.3% | -2.3% | 23.1µM*
CC1CCc2[nH]c3ccc(C(=O)N(C)CC(=O)Nc4ccccc4C(F)(F)F)cc3c2C1 (centres undefined) | · | 0.2% | -14.7% | -19.6% | 4.5% | ?
Nc1cc2sc(-c3ccc(C(=O)O)cc3)nc2cc1Cl | 1.41µM* | 0.794µM* | ? | 0.675µM* | 0.562µM* | ?
C=CCn1c(SCC(=O)Nc2ccc(-c3nc4ccc(C)cc4s3)cc2)nnc1-c1ccncc1 | 7.08µM* | ? | ? | ? | ? | ?
Nc1ccccc1Nc1cc(-c2cccc(Cl)c2)nn1-c1ccccc1 | 12.0% | 6.5% | 0.9% | 26.9µM* | 3.2% | ?
COc1cccc(C(=O)Nc2nnc(C(C)C)s2)c1 | 2.51µM* | 3.55µM* | 3.66µM* | 3.38µM* | 1µM* | ?
Cc1ccc2[nH]c(C(=O)N/N=C/c3ccccc3C(=O)O)c(-c3ccccc3)c2c1 | · | -3.3% | -2.6% | ? | -10.5% | ?
CC(=O)OC1CC(C)N(C(=O)c2ccccc2)c2ccc(C)cc21 (centres undefined) | ? | 3.6% | 20.6µM* | -0.6% | 0.8% | 0.0%
O=C(C1CCN(S(=O)(=O)c2ccccc2F)CC1)N1CCc2ccccc21 | · | -1.9% | -4.9% | -2.5% | -3.3% | ?
CCC(=O)N1CCc2cc(Br)cc(S(=O)(=O)CCC(=O)NCCc3ccc(Cl)cc3)c21 | 1.2% | · | · | -4.3% | · | ·
SMILES | SMN2 splice up | NPC1 prom act | ELG1 genotoxic | FLuc modulator | Rab9 promoter act | ELG1 repair inh
CCOc1cc(/C=C2\COc3ccccc3C2=O)cc(Br)c1OCC(=O)N(C)C | · | -15.6% | -10.4% | ? | 2.6% | ?
CC(C)(C)c1ccc(-c2nc(O)c(CC(=O)O)s2)cc1 | · | -2.1% | 2.5% | 1.9µM* | 17.2% | ?
CC(C)[C@H](NC(=O)c1ccc(F)cc1)C(=O)N(C)Cc1cccs1 | · | 0.3% | 1.0% | 5.7% | -1.2% | 9.7%
COc1ccc2c(c1)c(/C=N/Nc1nc3ccccc3[nH]1)c(C)n2C | · | 5.7% | 4.4% | 9.53µM* | 0.5% | ?
CC(=O)Nc1ccc(-c2cc(C(=O)O)c3ccc(C)cc3n2)cc1 | · | 18.3% | 8.6% | 16.9µM* | 3.7% | ?
CC(C)(C)C(=O)Oc1ccc2cc(-c3ccc4ccccc4n3)c(=O)oc2c1 | 14.1µM* | ? | ? | -12.2% | ? | ?
CCCC(=O)OC1CC(C)N(C(=O)c2ccccc2)c2ccc(C)cc21 (centres undefined) | -86.5% | -8.0% | 3.1% | 1.4% | 0.4% | ?
O=C(O)c1cccc(N/N=C/c2ccc(OC(F)(F)F)cc2)c1 | · | ? | ? | 0.0675µM* | 0.0316µM* | ?
O=C(/C=C/c1ccccc1[N+](=O)[O-])NCc1ccc(Cl)cc1 | -9.5% | -1.8% | -2.1% | -2.8% | -3.5% | -6.5%
Fc1ccc(Cc2cn3cc(-c4ccccc4)nc3s2)cc1 | 2µM* | · | · | 0.107µM* | · | ·
O=C(CCCC(=O)c1ccc(F)cc1)c1ccc(F)cc1 | · | 2.82µM* | ? | 3.01µM* | 1µM* | ?
CC(=O)N1C2(C=CC1(C)C(=O)NCc1cc(F)cc(C(F)(F)F)c1)CCCCC2 (centres undefined) | -11.4% | · | · | · | · | ·
CCOC(=O)N1CCN(C(=O)c2cn(CC)c3ccc(S(=O)(=O)N(C)C4CCCCC4)cc3c2=O)CC1 | · | 0.8% | 0.1% | 0.5% | -4.1% | -5.4%
Cn1c(=O)c2c(SCC(=O)N3CCc4ccccc43)nc(-c3cccc(F)c3)nc2n(C)c1=O | · | · | · | 0.4% | · | ·
O=C(Nc1ccc(F)cc1F)c1cccc(C(=O)Nc2ccc(F)cc2F)n1 | · | -5.6% | 18.3µM* | -1.2% | -7.8% | 16.4µM*
N#Cc1c(SCC(=O)Nc2nc3ccc(Br)cc3s2)sc2c(O)cc(=O)[nH]c12 | · | 26.0% | -0.3% | ? | 25.6% | 20.3%

High-throughput results (PubChem)
